From PubChem BioAssay (NCI) come the findings set out here.

Among the test systems are MOLT-4 leukemia; SR leukemia; RPMI-8226 leukemia; OVCAR-8 ovarian; OVCAR-5 ovarian; SK-OV-3 ovarian; IGROV1 ovarian; OVCAR-3 ovarian; HS 578T breast; NCI/ADR-RES ovarian; T-47D breast; BT-549 breast; MDA-MB-435 melanoma; SW-620 colon; MCF7 breast; HCT-116 colon; HCC-2998 colon; KM12 colon; OVCAR-4 ovarian.
What all share (assay): NCI-60 one-dose screen, 48 h (100 = growth as untreated, 0 = no growth, -100 = all killed)
Holding throughout (conditions): 10 µM unless noted

About 83,000 compounds went through this panel and 20% of them were active in at least one assay; those are over-represented in the sample as a whole.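 Step 1: grow cells in 96-well plates. Step 2: add test compound at a single concentration. Step 3: incubate 48 h. Step 4: record percent growth.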 Values without a mark were called inactive. Activity calls are given as the source filed them. Rule for the calls: active = growth percent below 10; inactive = the rest.

For the molecule `NC(=O)CNc1ccc([As]=[As]c2ccc(NCC(N)=O)cc2)cc1` (configuration not stated), the growth in the assay on MOLT-4 leukemia is 58.8%; with SR leukemia, 14%; in the assay with RPMI-8226 leukemia, 13.5%; with OVCAR-8 ovarian, 61.2%; with OVCAR-5 ovarian it was 74.6%; in the assay with SK-OV-3 ovarian, 93.7%. Also, the growth is 8.16% (active) in the assay with IGROV1 ovarian; -41.5% (active) in the assay with OVCAR-3 ovarian; 10.5% in the assay on HS 578T breast; 65.6% in the assay with NCI/ADR-RES ovarian; 33.3% in the assay on T-47D breast; 31.6% in the assay on BT-549 breast. Further, the growth in the assay with MDA-MB-435 melanoma is 61.7%; in the assay on SW-620 colon, 24.6%; in the assay with MCF7 breast, 22.9%; in the assay on HCT-116 colon, 54.7%; in the assay with HCC-2998 colon, 79.1%; in the assay with KM12 colon, 88.5%.
Consider `CC12CC=CCC1CCC1C2CCC2(C)C(c3ccc(=O)oc3)CCC12O` (configuration not stated), for which the growth in the assay on MOLT-4 leukemia is -15.7% (active); with SR leukemia, -3.66% (active); with RPMI-8226 leukemia it was -9.88% (active); in the assay on OVCAR-8 ovarian, -41.8% (active); in the assay on OVCAR-5 ovarian it was -80.6% (active); in the assay on SK-OV-3 ovarian it was -8.44% (active). The growth in the assay on IGROV1 ovarian was -12.3% (active); in the assay with OVCAR-3 ovarian, -76.8% (active); in the assay on HS 578T breast, -18.5% (active); in the assay on NCI/ADR-RES ovarian it was -41.1% (active); in the assay on T-47D breast it was -4.1% (active); in the assay with BT-549 breast it was -65.4% (active). Besides, the growth in the assay on MDA-MB-435 melanoma is -89.1% (active); with SW-620 colon, -58.9% (active); in the assay with MCF7 breast, -21.6% (active); in the assay on HCT-116 colon it was -67.1% (active); with HCC-2998 colon, -10.9% (active); with KM12 colon it was -49.5% (active).
On to `Clc1cccc(NCOOC2(OOCNc3cccc(Cl)c3)CCCCC2)c1`, for which the growth in the assay with MOLT-4 leukemia is 72.4%; with SR leukemia, -41.4% (active); with RPMI-8226 leukemia it was 53.1%; with OVCAR-8 ovarian, 30.3%; with OVCAR-5 ovarian it was 82.5%; in the assay on SK-OV-3 ovarian, 94.7%. Moreover, the growth in the assay on IGROV1 ovarian is -33.2% (active); in the assay with OVCAR-3 ovarian, 79.7%; in the assay with HS 578T breast, 98.4%; in the assay on NCI/ADR-RES ovarian, 36.8%; with T-47D breast it was 62%; with BT-549 breast it was 78%. Further, the growth in the assay on MDA-MB-435 melanoma was 78.7%; with SW-620 colon, 98.8%; in the assay with MCF7 breast, 65.3%; in the assay on HCT-116 colon, 61.2%; in the assay with HCC-2998 colon it was 95.4%.
Take `CCCCCCCC[N+](C)(CCCCCCCC)CCCCCCCC`: the growth was 37.4% in the assay on MOLT-4 leukemia; 28.1% in the assay on SR leukemia; 44.2% in the assay with RPMI-8226 leukemia; -100% (active) in the assay on OVCAR-8 ovarian; -100% (active) in the assay with OVCAR-5 ovarian; -94.1% (active) in the assay on OVCAR-4 ovarian. In addition, the growth in the assay on SK-OV-3 ovarian is -97.8% (active); in the assay with OVCAR-3 ovarian, -100% (active); in the assay on HS 578T breast, -66.6% (active); with NCI/ADR-RES ovarian it was -100% (active); with T-47D breast, -73.4% (active); in the assay on MDA-MB-435 melanoma it was -90.8% (active). In addition, the growth was -100% (active) in the assay on SW-620 colon; -100% (active) in the assay on MCF7 breast; -100% (active) in the assay with HCT-116 colon; -98% (active) in the assay with HCC-2998 colon; -100% (active) in the assay with KM12 colon.
On to `CC[C@H](NC(=O)[C@H]1CCCCN1C)C(=O)N(C)[C@H](C[C@@H](OC(C)=O)c1nc(C(=O)N[C@@H](Cc2ccccc2)C[C@H](C)C(=O)O)cs1)C(C)C`, for which the growth was 10.2% in the assay with MOLT-4 leukemia; 6.46% (active) with SR leukemia; 15.5% with RPMI-8226 leukemia; 9.15% (active) with OVCAR-8 ovarian; 37.5% in the assay on OVCAR-5 ovarian; 25.8% in the assay with SK-OV-3 ovarian. In addition, the growth with IGROV1 ovarian is 25.3%; in the assay with OVCAR-3 ovarian it was -6.57% (active); in the assay with HS 578T breast, 11.4%; in the assay on NCI/ADR-RES ovarian it was 9.47% (active); with T-47D breast, 51.3%; in the assay with BT-549 breast, -15.6% (active). Besides, the growth in the assay on MDA-MB-435 melanoma is -36.5% (active); in the assay with SW-620 colon, 22.4%; with MCF7 breast, 16.9%; with HCT-116 colon it was 0.18% (active); in the assay on HCC-2998 colon, 8.05% (active); in the assay on KM12 colon, 7.87% (active).
Take `COc1cc(/C=C\c2cc(OC)c(OC)c(OC)c2)cc(N/C=C\C(=O)c2cc(OC)c(OC)c(OC)c2)c1OC`: the growth with MOLT-4 leukemia is 28.7%; in the assay on SR leukemia, -5.44% (active); in the assay on RPMI-8226 leukemia, 22.8%; in the assay with OVCAR-8 ovarian, 41.2%; in the assay on OVCAR-5 ovarian it was 31.8%; in the assay with SK-OV-3 ovarian it was 21.3%. For the same molecule, the growth in the assay with IGROV1 ovarian is 15.6%; in the assay on OVCAR-3 ovarian, 9.78% (active); in the assay on HS 578T breast it was 1.26% (active); in the assay on NCI/ADR-RES ovarian, 19.5%; in the assay on T-47D breast, -3% (active); with BT-549 breast, 43.9%. The growth in the assay on MDA-MB-435 melanoma is -37.3% (active); with SW-620 colon it was 28.2%; in the assay with MCF7 breast, 15.1%; with HCT-116 colon, 17.8%; in the assay on HCC-2998 colon, 53.6%; with KM12 colon, 21.8%.
In the case of `C[C@]12C[C@@H](CO)[C@H](O)C[C@@H]1CC[C@@H]1[C@@H]2CC[C@]2(C)[C@@H](O)CC[C@@H]12`, the growth in the assay on MOLT-4 leukemia is 85.8%; in the assay with SR leukemia, 79.4%; in the assay with RPMI-8226 leukemia it was 91.9%; in the assay with OVCAR-8 ovarian, 96.8%; in the assay on OVCAR-5 ovarian, 104%; with OVCAR-4 ovarian, 105%. Also, the growth with SK-OV-3 ovarian is 106%; in the assay on IGROV1 ovarian, 105%; with NCI/ADR-RES ovarian it was 99.6%; in the assay with T-47D breast, 104%; in the assay on BT-549 breast it was 78.9%; with MDA-MB-435 melanoma, 105%. In addition, the growth in the assay on SW-620 colon is 101%; in the assay on MCF7 breast, 121%; in the assay with HCT-116 colon it was 103%; with HCC-2998 colon it was 97.9%; in the assay with KM12 colon, 101%.
Turning to `CC(=O)Nc1ccc(NC(=O)c2ccc([As](O)O)cc2)cc1`, the growth in the assay on MOLT-4 leukemia was 108%; in the assay on SR leukemia it was 73.8%; in the assay with RPMI-8226 leukemia it was 34.5%; in the assay with OVCAR-8 ovarian, 102%; in the assay with OVCAR-5 ovarian it was 140%; in the assay on OVCAR-4 ovarian it was 103%. Besides, the growth is 114% in the assay with OVCAR-3 ovarian; 117% with HS 578T breast; 101% in the assay on NCI/ADR-RES ovarian; 48.3% in the assay on T-47D breast; 113% in the assay on BT-549 breast; 99.8% in the assay on MDA-MB-435 melanoma. The growth with SW-620 colon was 87.9%; in the assay with MCF7 breast, 85%; with HCT-116 colon it was 101%; in the assay on HCC-2998 colon, 112%; in the assay with KM12 colon, 124%.
For `COC(=O)[C@@H](C)C[C@H](Cc1ccccc1)NC(=O)c1nc([C@@H](C[C@H](C(C)C)N(C)C(=O)[C@@H](NC(=O)[C@H]2C[C@H](O)CCN2C)C(C)C)OC(C)=O)sc1C(C)C`, the growth is 11% in the assay with MOLT-4 leukemia; 3.04% (active) in the assay on SR leukemia; -4.65% (active) in the assay with RPMI-8226 leukemia; 10.6% in the assay on OVCAR-8 ovarian; 33.4% in the assay on OVCAR-5 ovarian; 2.1% (active) with SK-OV-3 ovarian. In addition, the growth was 10.2% in the assay on IGROV1 ovarian; 2.66% (active) with OVCAR-3 ovarian; 6.61% (active) with HS 578T breast; 38.9% in the assay with NCI/ADR-RES ovarian; 78.5% in the assay on T-47D breast; -30.8% (active) with BT-549 breast. Further, the growth in the assay on MDA-MB-435 melanoma is -48.3% (active); in the assay with SW-620 colon, 21.9%; with MCF7 breast, 18.7%; in the assay on HCT-116 colon it was 2.56% (active); in the assay with HCC-2998 colon, 14.1%; in the assay with KM12 colon, 0.729% (active).
For `Cc1ccccc1NC(=NCCCN1CC1)Nc1ccccc1C`, the growth in the assay with MOLT-4 leukemia is 70.8%; in the assay on SR leukemia it was 69.7%; in the assay with RPMI-8226 leukemia, 95.2%; with OVCAR-8 ovarian, 82.6%; in the assay on OVCAR-5 ovarian it was 123%; in the assay on OVCAR-4 ovarian it was 88.9%. Also, the growth in the assay with SK-OV-3 ovarian was 79.9%; in the assay with IGROV1 ovarian, 82%; in the assay on HS 578T breast, 97.4%; with T-47D breast, 74.5%; in the assay on BT-549 breast, 104%; in the assay on MDA-MB-435 melanoma, 93%. The growth with SW-620 colon is 87.1%; in the assay with MCF7 breast it was 68.9%; with HCT-116 colon, 79.8%; in the assay with HCC-2998 colon, 102%; in the assay on KM12 colon, 94.6%.
In the case of `O=[N+]([O-])c1cc([N+](=O)[O-])c(Cl)cc1Cl`, the growth with MOLT-4 leukemia is -21% (active); in the assay with SR leukemia, -31.3% (active); with RPMI-8226 leukemia, -50.2% (active); with OVCAR-8 ovarian, -26.8% (active); in the assay with OVCAR-5 ovarian, -69.1% (active); with OVCAR-4 ovarian, -99% (active). Besides, the growth is 104% with SK-OV-3 ovarian; -98% (active) with OVCAR-3 ovarian; -27.6% (active) in the assay with HS 578T breast; -45.1% (active) in the assay with NCI/ADR-RES ovarian; -35.3% (active) in the assay with T-47D breast; -66.5% (active) in the assay with MDA-MB-435 melanoma. Besides, the growth with SW-620 colon is -77.1% (active); in the assay on MCF7 breast, -57.9% (active); in the assay on HCT-116 colon, -98.8% (active); in the assay with HCC-2998 colon, 38%; in the assay with KM12 colon, -81.1% (active).
